# High-throughput results deposited in PubChem BioAssay by National Center for Advancing Translational Sciences (NCATS).
# Only some compounds are listed: those with a hit (about 19% of all), similar ones and a draw of the others.
# DT40 TDP1 CPT: growth inhibition of DT40 Tdp1-/-;hTDP1 cells with camptothecin (screen for TDP1 inhibitors); chicken DT40 Tdp1-/-;hTDP1 cells + 20 nM CPT, ATP luminescence, 48 h; actives 12% (n = 420,000); AID 686979; Potency, µM (series often up to 46.2 µM), actives largely listed as inhibitors; note: nearly all actives have a fitted effect of over 55% in size
#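 Cell growth measured by CellTiter-Glo luminescence after a minimum 48 h, 37 C compound exposure with 20 nM CPT in Tdp1-knockout DT40 cells stably expressing hTDP1, seeded 400/well; qHTS titration format.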
# DT40 TDP1 no CPT: qHTS for Inhibitors of human tyrosyl-DNA phosphodiesterase 1 (TDP1): qHTS in cells in absence of CPT; actives 15% (n = 420,000); Potency, µM (series often up to 46.2 µM), usual class: inhibitors; DT40 Tdp1-/- hTDP1 cells, no CPT, ATP luminescence, 48 h; note: nearly all actives have a fitted effect of over 55% in size
#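 Luminescent ATP content (CellTiter-Glo) served as the growth readout. Knockout chicken DT40 cells expressing human TDP1 were exposed to compounds without camptothecin for a minimum 48 hr at 37 °C.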
# TDP1 block: inhibitors of human tyrosyl-DNA phosphodiesterase TDP1 | recombinant TDP1, AlphaScreen DNA substrate cleavage | Potency, µM (titrated, usually from 130 µM), usual class: inhibitors | actives 0.28% (n = 350,000) | AID 485290; note: nearly all actives have a fitted effect of over 40% in size
# Target sequence (Q9NUW8 whole entry, looked up): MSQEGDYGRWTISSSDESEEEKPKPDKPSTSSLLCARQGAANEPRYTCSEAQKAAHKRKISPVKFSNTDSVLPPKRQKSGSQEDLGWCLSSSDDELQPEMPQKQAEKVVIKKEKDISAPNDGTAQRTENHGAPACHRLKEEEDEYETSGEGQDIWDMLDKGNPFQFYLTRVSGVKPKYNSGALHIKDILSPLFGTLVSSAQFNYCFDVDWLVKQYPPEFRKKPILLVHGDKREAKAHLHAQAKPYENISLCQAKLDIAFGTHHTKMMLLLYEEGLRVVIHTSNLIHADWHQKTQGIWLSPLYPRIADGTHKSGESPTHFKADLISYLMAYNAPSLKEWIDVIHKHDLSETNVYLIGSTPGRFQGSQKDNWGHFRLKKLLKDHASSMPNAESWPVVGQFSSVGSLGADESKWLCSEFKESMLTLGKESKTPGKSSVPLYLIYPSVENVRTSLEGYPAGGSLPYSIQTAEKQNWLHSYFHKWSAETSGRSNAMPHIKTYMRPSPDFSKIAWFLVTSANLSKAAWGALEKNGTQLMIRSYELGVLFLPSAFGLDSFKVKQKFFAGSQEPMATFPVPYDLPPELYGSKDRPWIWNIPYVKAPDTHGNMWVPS
#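 Recombinant human Tdp1 (E. coli-expressed, 1 nM final) preincubated with compounds 15 min at room temperature, then 5'-biotin/3'-phosphotyrosine-FITC DNA substrate (15 nM final) added for 5 min. AlphaScreen beads (10 ug/ml final) added 10 min; cleavage lowers signal.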
# RORgamma inh: ROR gamma (mouse) transcription inhibition; Drosophila S2 Gal4-RORgamma UAS-luciferase reporter, 20 h; Potency, µM (series often up to 53.6 µM), actives largely listed as inhibitors; actives 5.4% (n = 310,000); note: nearly all actives have a fitted effect of over 60% in size
#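 ROR gamma transcriptional activity was tracked as Gal4-UAS luciferase output in stably transfected Drosophila Schneider cells, with compound added 1 hr before 700 uM copper sulfate induction and a 20 hr ambient-temperature incubation.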
# Gal4-VP16 FLuc: counter-screen for ROR gamma inhibitors: Gal4-VP16 reporter | Drosophila S2 Gal4-VP16 UAS-luciferase, luminescence, 20 h | Potency, µM (doses to about 53.6 µM), hits mostly inhibitors | actives 3.5% (n = 310,000);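 note: Gal4-VP16 expression switched on by copper sulfate through the metallothionein promoter; nearly all actives have a fitted effect of over 50% in size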
# Hits are given with their value; – = inactive; ? = inconclusive; · = not tested or not shown; [ ] = another dose, or the depositor's remark. Calls come from the whole dose curve; as a rule, active = well fitted curve in the direction sought with a large enough effect; inconclusive = small, poorly fitted or top-dose-only effect, or another doubt; inactive = no such curve, though single readings can be large; an effect the other way counts as inactive or inconclusive.
SMILES,DT40 TDP1 CPT,DT40 TDP1 no CPT,TDP1 block,RORgamma inh,Gal4-VP16 FLuc
Cc1cnc(NC(=O)Cc2ccccc2Cl)s1,3.3µM,3.3µM,–,–,–
Cc1ccc(NC(=O)c2ccccc2Br)cc1S(=O)(=O)N(C)C,–,–,–,–,–
Cc1ccc(NC(=O)CN2C(=O)NC(C)(c3ccc(Cl)cc3)C2=O)cc1S(=O)(=O)N1CCOCC1 (configuration not stated),20.6µM,18.4µM,–,–[10 µM],–
COc1ccccc1N1CCN(C(c2cccs2)C(C)NC(=O)c2ccncc2)CC1 (configuration not stated),21µM,?,·,–,–
Cc1ccc(C(=O)NNC(=S)NC(=O)c2ccco2)cc1,7.3µM,12µM,–,–,–
COC(=O)c1c(-c2cccs2)csc1NC(=O)c1cccnc1,16µM,15µM,–,–,–
CS(=O)(=O)N1CCN(C/C=C/c2ccccc2)CC1,–,?,–,–,?
O=C(N/N=C/C1CC=CCC1)c1ccccc1O (configuration not stated),–,–,–,11µM,?
CCc1ccc(NC(=S)Nc2ccc3[nH]c(=O)[nH]c3c2)cc1,–,–,–,13µM,–
CCN1CCN(c2ncnc3c2sc(=S)n3-c2ccccc2)CC1,?,–,–,–,–
O=C(NCCc1ccccc1)c1ccccc1F,–,–,–,?,?
c1ccc(C2=Nn3c(nnc3-c3cc(-c4ccccc4)n[nH]3)SC2)cc1,?,?,–,–,–
CC(C)(C)c1ccc(CSc2ccc(S(=O)(=O)N3CCOCC3)cn2)cc1,?,?,–,·,·
COc1ccccc1NC(=S)N(Cc1ccccc1)Cc1ccccn1,?,?,–,11µM,?
COc1ccccc1C(=O)Nc1nc(-c2cccs2)c(NC(C)=O)s1,–,–,–,–,–
Cc1ccc(C(=O)N/N=C/c2ccc(-c3ccccc3[N+](=O)[O-])o2)cn1,21µM,?,–,–,–
CC(C)(CC1(C)NC(=O)NC1=O)OCc1ccccc1 (configuration not stated),–,–,·,·,·
Cc1nc2ncnn2c(N2CCN(c3cccc(C(F)(F)F)c3)CC2)c1C,16µM,21µM,–,?,?
Nc1nnn(CC(=O)N/N=C/c2ccccc2Cl)n1,–,–,–,–,–
O=C(COC(=O)c1ccc(NS(=O)(=O)c2cccs2)cc1)NCc1ccco1,4.11µM,2.91µM,·,22.4µM,–
C[C@H](NC(=O)c1nc[nH]c1C(=O)N1CCN(C(=O)OC(C)(C)C)CC1)C(=O)OCc1ccccc1,?,?,·,?,–
CCN1C(=O)[C@@H]2[C@H](C1=O)[C@@H]1C[C@H]3C(=O)N(CC)C(=O)[C@H]3[C@@H]3C1=C(C(=O)N1C(=O)O/C(=N\CC4CC4)[C@]31C)[C@@H]2C,·,·,–,–,–
Cc1ccc2c(CC(=O)NCc3ccco3)coc2c1C,13µM,12µM,–,?,–
Cc1cccc(OCC(=O)N/N=C/c2cc([N+](=O)[O-])ccc2N2CCOCC2)c1,20.6µM,18.4µM,–,?,–
O=C(CN1CCCC1=O)NC1CCCc2c1cnn2-c1cc(F)cc(F)c1 (configuration not stated),–,–,–,–,–
SMILES,DT40 TDP1 CPT,DT40 TDP1 no CPT,TDP1 block,RORgamma inh,Gal4-VP16 FLuc
Cc1ccc(NS(=O)(=O)c2cc(OCC(N)=O)c(C)cc2Cl)cc1C,20µM,?,–,?,–
N#CC(C#N)=C1C=CC=CN1/C(=C\c1ccco1)C(=O)c1ccc(Cl)cc1,0.58µM,0.92µM,–,5µM,1.1µM
Cc1ccc(C)c(NC(=S)NNC(=O)c2ccco2)c1,–,–,–,2.2µM,–
Cc1cc2c(C)cc(=O)[nH]c2cc1NC(=O)CCl,5.2µM,2.3µM,–,?,?
N#C/C(=C\c1cccn1S(=O)(=O)c1ccccc1)S(=O)(=O)c1ccc(F)cc1,–,–,·,·,·
Cn1nc(C2CC2)cc1NC(=O)C1(C)CCN1C(=O)c1ccccc1CCc1ccccc1 (configuration not stated),29.1µM,16.4µM,·,·,·
COc1ccc(C)cc1NC(=O)C(=O)c1cn(CC(=O)N2CCCC2)c2ccccc12,?,18.4µM,–,–,–
CN1CCN(C(=O)C2CCN(c3ncnc4c3nc3n4CCCCC3)CC2)CC1,–,–,–,–,–
Cc1cccc(N2CCN(C3=NC(=O)C(=C4CCCCC4)S3)CC2)c1,?,?,–,–[10 µM],–
COc1ccc(-n2c(CN3CCN(Cc4ccccc4)CC3)nc3ccc([N+](=O)[O-])cc3c2=O)c(OC)c1,?,–,–,–,?
CC(=O)n1cc([C@@H]2C=C(C(=O)Nc3ccccc3)O[C@H](OCCCCO)C2)c2ccccc21,?,?,–,–,–
CN1CCN(C(CNC(=O)C(=O)Nc2ccccc2C#N)c2ccc3c(c2)OCO3)CC1 (configuration not stated),–,–,–,·,·
CC(Sc1nc2ccccc2c(=O)n1C)C(=O)NC1CCCCC1C (configuration not stated),4.1µM,2.3µM,–,·,·
COc1ccc(OCC(=O)Sc2ccc(C)cc2)cc1,?,23.1µM,–,3.16µM,–
Cc1ccccc1NC(=S)NNC(=O)c1cccnc1,?,?,–,6.31µM,15.8µM
CC(C)(C)OC(=O)N1CCOCCOCCN(C(=O)OC(C)(C)C)CCOCC1,–,–,–,–,–
C1CC1Cc1noc(CN2CCN(C3C4CC5CC(C4)CC3C5)CC2)n1 (configuration not stated),–,–,–,–,–
COc1cc(C(=O)/C=C/c2cccnc2)ccc1O,?,18µM,·,10µM,?
Cc1cc(C)nc(Nc2n[nH]c(COc3cccc4ccccc34)n2)n1,2.9µM,3.3µM,–,–,–
O=C(c1ccccc1Br)N1CCN(c2ccccc2)CC1,–,–,–,–,–
CN1CCN(C(=S)c2cn(Cc3ccc(F)cc3)c3ccccc23)CC1,?,?,–,?,–
c1ccc(Cn2nnc3c(N4CCCCCC4)ncnc32)cc1,?,16µM,–,?,–
C=CCNC(=S)Nc1ccc2nc(C)c(C)nc2c1,?,18µM,–,–,–
COCCn1c(C)cc(C(=O)COC(=O)c2ccc(S(=O)(=O)N(C)C)cc2)c1C,–,–,–,·,·
O=C(CSc1ccc2c(c1)OCCO2)Nc1ccccc1,–,?,·,·,·
SMILES,DT40 TDP1 CPT,DT40 TDP1 no CPT,TDP1 block,RORgamma inh,Gal4-VP16 FLuc
O=C(NCc1ccco1)c1cc(-c2ccc(Cl)cc2)on1,–,–,–,–,–
COc1cc(-c2cc(NC(C)=O)c3ncc(-c4cc(OC)c(OC)c(OC)c4)n3c2)cc(OC)c1OC,8.2µM,7.3µM,·,·,·
Cc1c(Cl)cccc1NC(=O)CC(NCCN1CCOCC1)C(=O)O (configuration not stated),–,–,·,·,·
O=[N+]([O-])c1ccc(-c2csc(NN=C3CCCC3)n2)cc1,4.11µM,10.3µM,–,–,–
Cc1cccc(C)c1Nc1ncnc(N)c1[N+](=O)[O-],–,–,–,?,–
CCc1ccccc1NC(=S)N=Nc1c(O)n(C)c2ccc(S(=O)(=O)N3CCOCC3)cc12,5.17µM,5.8µM,–,1.12µM,4.47µM
COCCn1c(C)cc(C(=O)COc2ccc(N(C)S(=O)(=O)c3ccc(C)cc3)cc2)c1C,18µM,?,–,·,·
